According to PubChem BioAssay AID624296 (National Center for Advancing Translational Sciences (NCATS), 2012):
In all, about 350,000 compounds went through this assay and about 9,900 (2.8%) were called active. Inconclusive results (about 15%) are left out. Calls come from the whole dose curve; as a rule, active = well fitted activation curve with a large enough effect; inconclusive = small, poorly fitted or top-dose-only effect; inactive = no such curve, though single readings can be large or run the other way. The entries come from a sample that favours actives as a whole. Where a call stands in place of a potency, no number is given.
Potency is the fitted concentration of half-maximal effect.

Test: A quantitative high throughput screen for small molecules that induce DNA re-replication in MCF 10a normal breast cells. Note: nearly all actives have a fitted effect of over 50% in size.
Conditions: MCF 10A DNA re-replication, Hoechst nuclear intensity, 48 h; series mostly up to 46.1 µM
With `COc1ccccc1C(=O)COC(=O)COc1ccc(C#N)cc1` the Potency was “inactive”. In the case of `O=C(Cc1ccc(NC(=O)C2CCCN(C(=O)CCc3ccccc3)C2)cc1)Nc1ccc(C(=O)N2CCOCC2)cc1` (stereo not given), the Potency is reported as “inactive”. In the case of `O=C(C[C@H]1C/C=C\C[C@@H](NC(=O)OCC2c3ccccc3-c3ccccc32)C(=O)O[C@@H](c2ccccc2)CNC1=O)N[C@H](CO)Cc1ccccc1`, the Potency is reported as 10.3 µM (active). In the case of `Cc1ccc(O)c(NC(=O)COc2cc(C)ccc2C)c1`, the Potency is reported as “inactive”. For `COc1ccccc1C(=O)N1CC2(C)CC1CC(C)(C)C2` (stereo not given), the Potency was “inactive”. With `CC(=O)N1CCc2ccc(N)cc21` the Potency was “inactive”. With `Cc1ccc(S(=O)(=O)N(C)CC(=O)NCC(c2ccc(F)cc2)N2CCOCC2)cc1` (stereo not given) the Potency was “inactive”. With `Nc1ncnc2c1cnn2C1CC(O)C(CO)O1` (stereo not given) the Potency was “inactive”. With `Cc1csc(NC(=O)c2ccc(-c3ccc(Cl)cc3Cl)o2)n1` the Potency was 18.4 µM (active). In the case of `Cc1c(O)c(C)c2c(c1O)C(=O)C[C@@H](c1ccccc1)O2`, the Potency is reported as “inactive”. In the case of `Cc1cc(N/N=C\c2ccc(Br)cc2)nc(-n2nc(C)cc2C)n1`, the Potency is reported as 18.4 µM (active). In the case of `O=C1COc2ccc(C(=O)COC(=O)c3ccccc3Cl)cc2N1`, the Potency is reported as “inactive”. In the case of `CC(C)c1nccn1S(=O)(=O)c1cc([N+](=O)[O-])ccc1Cl`, the Potency is reported as “inactive”. With `CN(C)c1ccc(-n2cccc2/C=C2/SC(=Nc3ccc(F)cc3)NC2=O)cc1` the Potency was “inactive”. With `O=c1oc2ccccc2cc1-c1csc(Nc2ccc(O)cc2)n1` the Potency was 14.6 µM (active). With `Cc1cc(NC(=O)COc2ccccc2C#N)no1` the Potency was “inactive”. For `O=C(c1ccccc1)c1ccc(OCC(O)CN2CCCC2)cc1` (stereo not given), the Potency was “inactive”. For `O=C(NCCN1CCOCC1)c1ccc2c(c1)N(Cc1ccc(Cl)cc1)CCS2`, the Potency was “inactive”. In the case of `O=C1COc2c1ccc(O)c2O`, the Potency is reported as “inactive”. In the case of `NN=C(NN=Cc1ccccc1)c1ccccc1`, the Potency is reported as “inactive”. With `Cc1nc(N)nc(Cl)c1CCC1OCCO1` the Potency was “inactive”. With `NNC(=O)c1oc2nc(-c3ccccc3)cc(-c3ccco3)c2c1N` the Potency was 20.6 µM (active). With `COc1cc2ccccc2cc1C(=O)Nc1ccccc1C` the Potency was “inactive”. For `CCOC(=O)C1=C(CC)Nc2ccccc2N=C1NC(=O)c1cccc(S(=O)(=O)N2CCCC2)c1`, the Potency was 23.1 µM (active). For `Cc1cc(CO)nn1-c1ccc([N+](=O)[O-])cc1`, the Potency was “inactive”. For `Cc1ccc(NCc2n[nH]c(=S)n2-c2ccccc2)cc1Cl`, the Potency was “inactive”. In the case of `COc1ccccc1C(=O)c1ccccc1C(=O)c1ccccc1`, the Potency is reported as “inactive”. For `OC(c1nc2ccc(F)cc2[nH]1)C(O)c1nc2ccc(F)cc2[nH]1` (stereo not given), the Potency was “inactive”. For `COc1ccc(CNCCCn2cnc3c(OCc4ccccc4)ncnc32)cc1`, the Potency was “inactive”. In the case of `COc1cc2c(cc1OC)C(Cc1cc(OC)c(OC)cc1[N+](=O)[O-])=NCC2`, the Potency is reported as “inactive”. In the case of `CCOC(=O)[C@H]1[C@H]2COc3ccc(Br)cc3[C@@H]2N2C(=O)CN(C)C(=O)[C@@]12C`, the Potency is reported as “inactive”. For `CCc1cccc(NC(=O)COC(=O)c2cc(=O)c3ccccc3o2)c1`, the Potency was “inactive”. In the case of `O=C1CC(c2ccccc2)C(=O)N2C(=O)CC(c3ccccc3)C(=O)N12` (stereo not given), the Potency is reported as “inactive”. With `CCCOc1ccccc1C1CC(=O)Nc2cc3c(cc21)OCO3` (stereo not given) the Potency was 6.51 µM (active). In the case of `CN(c1cccc(NC(=O)Nc2ccc(Cl)cc2)c1)S(C)(=O)=O`, the Potency is reported as 13 µM (active). For `CCOc1ccc(N2C(=O)CC(N(O)c3ccccc3)C2=O)cc1` (stereo not given), the Potency was “inactive”. In the case of `CC(Sc1ccccc1F)C(=O)Nc1cccc(S(=O)(=O)N2CCOCC2)c1` (stereo not given), the Potency is reported as “inactive”. In the case of `CCOC(=O)c1ccccc1NC(=O)COC(=O)C(Cc1c[nH]c2ccccc12)NC(C)=O` (stereo not given), the Potency is reported as “inactive”. In the case of `CC(CN1CCOCC1)OC(=O)c1ccc(Cl)cc1Cl` (stereo not given), the Potency is reported as “inactive”. For `CC[C@]1(O)CC2CN(CCc3c([nH]c4ccccc34)[C@@](C(=O)OC)(c3cc4c(cc3OC)N(C=O)[C@H]3[C@@](O)(C(=O)OC)[C@H](OC(C)=O)[C@]5(CC)C=CCN6CC[C@]43[C@@H]65)C2)C1` (stereo not given in full), the Potency was 0.651 µM (active). In the case of `COC(=O)Cc1csc(Nc2c(C)n(C)n(-c3ccccc3)c2=O)n1`, the Potency is reported as “inactive”. For `Cn1c2ccccc2c(=O)c2c(O)cccc21`, the Potency was “inactive”. For `CCOc1ccc(/C=C(/C#N)c2nnc(N3CCOCC3)n2-c2ccccc2)cc1OC`, the Potency was “inactive”. With `COc1cc(NS(=O)(=O)c2ccc(N/C=C(\C=O)c3nc4cc(Cl)ccc4o3)cc2)nc(OC)n1` the Potency was 20.6 µM (active). In the case of `COc1ccc2cc(S(=O)(=O)Nc3ccccn3)ccc2c1`, the Potency is reported as “inactive”. In the case of `CC(=O)N(O)CCCCCNC(=O)CCC(=O)N(O)CCCCCNC(=O)CCC(=O)N(O)CCCCCNC(=O)CCC(=O)O`, the Potency is reported as “inactive”. With `CCOc1cccc(=O)c2c(C)n(CC3CCCO3)c(C)c12` (stereo not given) the Potency was “inactive”. In the case of `O=C(NNC(=O)C1CCCC1)c1ccc(F)cc1`, the Potency is reported as “inactive”. With `Cc1ccccc1Nc1nc(N)nc(COC(=O)CCC(=O)c2ccc(F)cc2)n1` the Potency was “inactive”. In the case of `Cc1ccc(C(=O)Nc2ccccc2-c2ccccc2)cc1S(=O)(=O)Nc1ccccc1`, the Potency is reported as “inactive”. With `COc1ccccc1Cn1c(=S)[nH]c2cc(C(=O)N3CCN(C)CC3)ccc2c1=O` the Potency was “inactive”. In the case of `COc1ccccc1N(CCOc1ccccc1)S(=O)(=O)c1ccccc1`, the Potency is reported as “inactive”. In the case of `COc1ccc(C(C[N+](=O)[O-])n2nc(C)cc2C)cc1` (stereo not given), the Potency is reported as 13 µM (active). With `CCCN1CCn2c3c(c4cc(Br)ccc42)CCCC31` (stereo not given) the Potency was 23.1 µM (active). For `COc1ccccc1NC(=O)/C=C/C(=O)O`, the Potency was “inactive”. In the case of `C[C@H](NC(=O)c1[nH]cnc1C(=O)Nc1nccs1)c1ccccc1`, the Potency is reported as “inactive”. With `COc1ccc(-c2nn(-c3ccccc3)cc2/C=C2/SC(=S)N(CCCC(=O)O)C2=O)c(C)c1` the Potency was “inactive”. With `Cc1ccc(NS(=O)(=O)c2ccc(C(C)C)cc2)cc1S(=O)(=O)N1CCOCC1` the Potency was “inactive”. In the case of `O=C(NCCc1ccccc1)c1c[nH]c2ccc(F)cc2c1=O`, the Potency is reported as “inactive”. In the case of `C/C(=C\c1ccccc1)C1NC(=O)c2c(sc3c2CCCC3)N1` (stereo not given), the Potency is reported as 20.6 µM (active). With `CC(OC(=O)c1cc2ccccc2o1)C(=O)Nc1ccc(N2CCOCC2)cc1` (stereo not given) the Potency was “inactive”. With `CCN(CC(=O)Nc1ccccc1OC)C(=O)CC1CC2CCC1C2` (stereo not given) the Potency was “inactive”. For `Cc1ccc(N/C=C/C(=O)c2ccccc2)cc1C`, the Potency was “inactive”. With `O=C(O)C1=C[C@H](c2cccs2)C[C@H](OCCCCO)O1` the Potency was “inactive”. With `CCN(CC)CCNC(=O)c1ccc(NC(=O)c2cc(-c3ccncc3)nc3ccccc23)cc1` the Potency was “inactive”. With `CCCc1nc2oc3c(OCC)ncnc3c2c2c1COC(C)(C)C2` the Potency was “inactive”. In the case of `CC(C)c1nnc(NC(=O)C2CCCN2S(=O)(=O)c2ccc(Cl)cc2)s1` (stereo not given), the Potency is reported as “inactive”. With `Cc1cccc(NC(=O)c2cc([N+](=O)[O-])ccc2N2CCN(C)CC2)c1` the Potency was “inactive”. With `O=C(COC(=O)/C=C/c1ccc2c(c1)OCO2)NC1CCS(=O)(=O)C1` (stereo not given) the Potency was “inactive”. For `COc1cc(OC)cc(C(=O)NC(C(=O)N2CCC2)C(C)C)c1` (stereo not given), the Potency was “inactive”. In the case of `CC1CCN(C(=S)NC(=O)c2ccccc2Br)CC1`, the Potency is reported as “inactive”. With `Cc1cc(C)c(S(=O)(=O)c2ccccc2)c(OC(=O)c2c(F)cccc2Cl)n1` the Potency was 16.4 µM (active). For `COc1ccc(C(=O)Nc2ccc(C3(C#N)CCCC3)cc2)cc1OC`, the Potency was 20.6 µM (active). With `Cc1ccc(NC(=O)C(C)OC(=O)C2CC3CCCC(C2)C3=O)cc1S(=O)(=O)N1CCOCC1` (stereo not given) the Potency was “inactive”. For `COc1ccccc1NC(=O)C1CCCN1S(=O)(=O)c1ccc(Cl)cc1` (stereo not given), the Potency was 18.4 µM (active). With `CCOC(=O)CNC(=O)N1c2ccccc2Sc2ccccc21` the Potency was “inactive”. For `CC1CN(C(=O)c2ccc([N+](=O)[O-])s2)CC(C)O1` (stereo not given), the Potency was “inactive”. For `Cc1cc(C)nc(N/N=C/c2ccc([N+](=O)[O-])o2)n1`, the Potency was “inactive”. For `O=S(=O)(NCC1CCCO1)c1ccc2ccccc2c1` (stereo not given), the Potency was 2.91 µM (active). In the case of `COc1ccc(/C=N/NC(=O)c2cccc(C(F)(F)F)c2)cc1`, the Potency is reported as “inactive”. For `CNS(=O)(=O)c1ccc(C(=O)NCC(=O)NCCc2ccc3c(c2)OCCO3)cc1`, the Potency was “inactive”. In the case of `Cc1[nH]c2ccccc2c1SCC(=O)Nc1nccs1`, the Potency is reported as 0.651 µM (active). For `O=C(/C=C/c1ccccc1[N+](=O)[O-])NCC1CCCO1` (stereo not given), the Potency was “inactive”. In the case of `CC(C)c1ccc(OCC(O)CN2CCN(c3ccccn3)CC2)cc1` (stereo not given), the Potency is reported as 16.4 µM (active). In the case of `COc1ccc(S(=O)(=O)N2C[C@H]3CON(C)[C@H]3C[C@H]2c2cccc(Br)c2)cc1`, the Potency is reported as “inactive”. In the case of `O=C(O)CC1=C(Nc2ccccc2)C(=O)N(c2ccccc2)C1c1ccc(Cl)cc1` (stereo not given), the Potency is reported as “inactive”. In the case of `Nc1nonc1-n1nnc(C(=O)N/N=C/c2cc(Br)ccc2O)c1CSC1=NCCS1`, the Potency is reported as 10.3 µM (active). For `COc1ccc(C(=O)NN(C)c2nc(-c3ccccc3)cc(C)c2S(C)(=O)=O)cc1`, the Potency was “inactive”. With `COc1ccc(S(=O)(=O)N2CCCCC2)cc1NC(=O)COc1ccccc1` the Potency was “inactive”. With `CCOC(=O)C1CCCN(C(=O)C2CCN(S(=O)(=O)c3ccc(Cl)c(C(F)(F)F)c3)CC2)C1` (stereo not given) the Potency was “inactive”. In the case of `CC1CCCCC1NC(=O)COC(=O)Cc1ccc(Cl)cc1` (stereo not given), the Potency is reported as “inactive”. In the case of `C#CCOCCOCCOCCNc1nc(N2CCN(C(=O)Cn3cc(CCO)nn3)CC2)nc(N2CCN(C(=O)[C@H](CCCCN)n3cc(CCCC)nn3)CC2)n1`, the Potency is reported as “inactive”. For `Cc1cc(N2C(=O)C(O)=C(C(=O)c3ccc(C)o3)C2c2ccc(OCc3ccccc3)cc2)no1` (stereo not given), the Potency was 20.6 µM (active). With `CCCCN(CCCC)CC(O)Cn1c2ccccc2c(=O)c2ccccc21` (stereo not given) the Potency was 18.4 µM (active). With `CN(C)c1ccc(CSc2ccccc2)cc1` the Potency was “inactive”. In the case of `COc1ccc(N(C(=O)c2snc(C(N)=O)c2N)C(C(=O)NC2CCCC2)c2ccco2)cc1OC` (stereo not given), the Potency is reported as “inactive”. For `COC[C@@H]1NS(=O)(=O)c2ccc(Br)cc2O[C@H]1c1ccccc1`, the Potency was “inactive”. With `Cc1ccc(-n2c(O)c(C=Nc3ccc(S(=O)(=O)Nc4ncccn4)cc3)c3ccccc3c2=O)cc1C` the Potency was “inactive”. With `COc1cccc(CC2(CO)CCCN(Cc3ccc(OC(F)F)cc3)C2)c1` (stereo not given) the Potency was “inactive”. For `Cc1c(NC(=O)C(C)OC(=O)c2ccccc2O)c(=O)n(-c2ccccc2)n1C` (stereo not given), the Potency was “inactive”. For `COc1cccc(CNC(C)C(=O)Nc2ccc(S(=O)(=O)N3CCCC3)cc2)c1` (stereo not given), the Potency was “inactive”. In the case of `C#CCOCCOCCOCCNc1nc(N2CCN(C(=O)[C@H](CO)n3cc([C@@H](N)C(C)C)nn3)CC2)nc(N2CCN(C(=O)[C@H](CCC(=O)O)n3cc([C@@H](N)[C@H](C)CC)nn3)CC2)n1`, the Potency is reported as “inactive”. With `CCN(CC(=O)NCc1ccc(F)cc1)S(=O)(=O)c1ccc(Cl)s1` the Potency was “inactive”. With `Cn1c(=O)[nH]c(=O)c2c1nc(Br)n2CCCCSc1nc2ccccc2o1` the Potency was 7.31 µM (active). For `Cc1ccnc(SCC(=O)Nc2cccc(S(=O)(=O)N3CCOCC3)c2)n1`, the Potency was “inactive”.
